# Measurements reported in PubChem BioAssay.
# Activity calls are given as the source filed them.
# How the values were obtained:
# [1] = test system: Plasmodium falciparum Sir2 (PF13_0152, Sir2A); assay: Plasmodium falciparum Sir2A binding compounds – biochemical, small-molecule microarray, 635 nm fluorescence, primary screen (AID 1098); details: fluorescence 635 nm, higher = more signal;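 note: score merges spot fluorescence intensity with its signal-to-noise ratio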
# [2] = probe aDKK1 binding to arrayed compounds – biochemical, biotinylated probe, 635/667 nm fluorescence, primary screen (AID 1099); details: small-molecule microarray, higher = more signal;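 note: score merges 667nm spot fluorescence with signal to noise across triplicate slides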
# [3] = probe aCHRDL2 binding to arrayed compounds – biochemical, biotinylated probe, 635/667 nm fluorescence, primary screen (AID 1100); details: small-molecule microarray, higher = more signal
# [4] = change in splice reporter luminescence, either direction, cell-based, HEK293, spliceosome inhibition project, primary screen (AID 1101); details: HEK293 splicing luciferase reporter, 24 h, higher = more signal, called active from +8 up or from −8 down;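 note: HEK293 cells carrying a splicing-competent luciferase reporter gene; test concentration not given here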
# [5] = target: Fibroblast growth factor 10 (Homo sapiens) (UniProt O15520); assay: compounds binding fibroblast growth factor 10 – biochemical, small-molecule microarray, 635 nm fluorescence, primary screen (AID 1102); details: FGF10 binding, fluorescence 635 nm, higher = more signal
# [6] = test system: glycogen synthase kinase-3 (GSK3A per assay name; protocol says GSK3B); assay: compounds binding glycogen synthase kinase-3 – biochemical, small-molecule microarray, 635 nm fluorescence, GSK3A, primary screen (AID 1103); details: fluorescence 635 nm, higher = more signal; note: the record names both GSK3A and GSK3B
# [7] = target: Epidermal growth factor receptor (Homo sapiens) (UniProt P00533); assay: compounds binding epidermal growth factor receptor – biochemical, small-molecule microarray, 635 nm fluorescence, primary screen (AID 1104); details: EGFR binding, higher = more signal;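 note: score merges 667 nm emission intensity with spot signal to noise over triplicate slides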
# [8] = target: Follistatin-related protein 3 (Homo sapiens) (UniProt O95633); assay: compounds binding follistatin-related protein 3 – biochemical, small-molecule microarray, 635 nm fluorescence, primary screen (AID 1105); details: FSTL3 binding, higher = more signal;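 note: score merges emission near 667 nm and signal to noise per printed spot across three slides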
# [9] = target: Dickkopf-related protein 1 (Homo sapiens) (UniProt O94907); assay: small molecules binding DKK1 protein – biochemical, small-molecule microarray, 635 nm fluorescence scan, primary screen (AID 1106); details: higher = more signal;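 note: score merges emission near 667 nm with signal to noise over three replicate slides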
# [10] = test system: Inhibin beta A chain (activin A); assay: small molecules binding activin A – biochemical, small-molecule microarray, 635 nm fluorescence scan, primary screen (AID 1107); details: INHBA, higher = more signal;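 note: mouse activin A protein probed at 4.33 µg/mL on printed slides; score merges bound-protein fluorescence near 667 nm with spot signal-to-noise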
# [11] = test system: Human papillomavirus type 1a protein E7 (residues 44-93); assay: small molecules binding HPV E7 44-93 – biochemical, small-molecule microarray, residues 44-93, 635 nm fluorescence, primary screen (AID 1108); details: fluorescence 635 nm, higher = more signal;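 note: E7 fragment applied at 1 µg/mL in TBST for 1 h at 4 C; score combines spot fluorescence with its signal to noise ratio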
# [12] = hepatitis C replication reporter changes, two-sided – Huh7 cells, luciferase reporter, HCV replication inhibitor project, primary screen (AID 1109); details: Huh7 HCV replicon luciferase reporter, 48 h; higher = more signal;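 note: huh7 hepatoma cells harbouring a luciferase neomycin HCV replicon reporter; luciferase luminescence as measure of HCV replicon replication; test concentration not given here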
# [13] = target: Left-right determination factor 2 (Homo sapiens) (UniProt O00292); assay: small molecules binding LEFTY2 protein – biochemical, small-molecule microarray, 635 nm fluorescence scan, primary screen (AID 1110); details: higher = more signal
# [14] = target: Calmodulin-1 (Homo sapiens) (UniProt P0DP23); assay: small molecules binding calmodulin-1 with EGTA – biochemical, small-molecule microarray, Cy5-labelled CALM1, profiling panel (AID 1111); details: Cy5-CALM1 binding fluorescence, higher = more signal;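 note: labelled calmodulin applied in Tris saline Tween buffer holding calcium plus EGTA and DTT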
# [15] = target: Calmodulin-1 (Homo sapiens) (UniProt P0DP23); assay: small molecules binding Ca-loaded calmodulin-1 – biochemical, small-molecule microarray, Cy5-labelled CALM1, plus calcium, artefact control for SMM control-protein annotation, profiling panel (AID 1112); details: Cy5-CALM1 binding fluorescence, higher = more signal;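 note: score merges spot fluorescence with signal to noise from triplicate slides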
# [16] = probe aWnt5a binding to arrayed compounds – biochemical, biotinylated probe, 635/667 nm fluorescence, primary screen (AID 1113); details: small-molecule microarray, higher = more signal;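 note: score merges 667 nm fluorescence intensity with signal-to-noise per printed feature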
# [17] = probe aShh binding to arrayed compounds – biochemical, biotinylated probe, 635/667 nm fluorescence, primary screen (AID 1114); details: small-molecule microarray, higher = more signal;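 note: probe is biotin-labelled aShh protein from a stem cell growth factor screen; measures binding of labelled protein to compounds printed on the slide; score merges feature fluorescence at 667 nm with signal-to-noise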
# [18] = probe aNog binding to arrayed compounds – biochemical, biotinylated probe, 635/667 nm fluorescence, primary screen (AID 1115); details: small-molecule microarray, higher = more signal;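 note: probe is biotinylated aNog protein used at 0.15 µg/mL for 1 h at 4 C; z-score combines 667 nm fluorescence of each spot with its signal to noise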
# [19] = target: Torsin-1A-interacting protein 1 (Homo sapiens) (UniProt Q5JTV8); assay: compound microarray binding of lysate hLAP1 – cell lysate, small-molecule microarray, COS7 lysate, 635/667 nm fluorescence, primary screen (AID 1116); details: 635 nm fluorescence, higher = more signal
# [20] = target: Alpha-bungarotoxin (Bungarus multicinctus) (UniProt P60615); assay: compounds binding labelled alpha-BTX control protein – biochemical, small-molecule microarray, Alexa647 label, 635/667 nm fluorescence, artefact control for SMM control protein annotation, profiling panel (AID 1117); details: alpha-BTX-A647 binding fluorescence, higher = more signal
# Alpha-bungarotoxin (Bungarus multicinctus), sequence (P60615 whole entry, looked up): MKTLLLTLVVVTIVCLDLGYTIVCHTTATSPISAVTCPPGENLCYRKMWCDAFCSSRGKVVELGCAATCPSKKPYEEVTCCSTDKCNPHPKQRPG
# Epidermal growth factor receptor (Homo sapiens), sequence (P00533 whole entry, looked up): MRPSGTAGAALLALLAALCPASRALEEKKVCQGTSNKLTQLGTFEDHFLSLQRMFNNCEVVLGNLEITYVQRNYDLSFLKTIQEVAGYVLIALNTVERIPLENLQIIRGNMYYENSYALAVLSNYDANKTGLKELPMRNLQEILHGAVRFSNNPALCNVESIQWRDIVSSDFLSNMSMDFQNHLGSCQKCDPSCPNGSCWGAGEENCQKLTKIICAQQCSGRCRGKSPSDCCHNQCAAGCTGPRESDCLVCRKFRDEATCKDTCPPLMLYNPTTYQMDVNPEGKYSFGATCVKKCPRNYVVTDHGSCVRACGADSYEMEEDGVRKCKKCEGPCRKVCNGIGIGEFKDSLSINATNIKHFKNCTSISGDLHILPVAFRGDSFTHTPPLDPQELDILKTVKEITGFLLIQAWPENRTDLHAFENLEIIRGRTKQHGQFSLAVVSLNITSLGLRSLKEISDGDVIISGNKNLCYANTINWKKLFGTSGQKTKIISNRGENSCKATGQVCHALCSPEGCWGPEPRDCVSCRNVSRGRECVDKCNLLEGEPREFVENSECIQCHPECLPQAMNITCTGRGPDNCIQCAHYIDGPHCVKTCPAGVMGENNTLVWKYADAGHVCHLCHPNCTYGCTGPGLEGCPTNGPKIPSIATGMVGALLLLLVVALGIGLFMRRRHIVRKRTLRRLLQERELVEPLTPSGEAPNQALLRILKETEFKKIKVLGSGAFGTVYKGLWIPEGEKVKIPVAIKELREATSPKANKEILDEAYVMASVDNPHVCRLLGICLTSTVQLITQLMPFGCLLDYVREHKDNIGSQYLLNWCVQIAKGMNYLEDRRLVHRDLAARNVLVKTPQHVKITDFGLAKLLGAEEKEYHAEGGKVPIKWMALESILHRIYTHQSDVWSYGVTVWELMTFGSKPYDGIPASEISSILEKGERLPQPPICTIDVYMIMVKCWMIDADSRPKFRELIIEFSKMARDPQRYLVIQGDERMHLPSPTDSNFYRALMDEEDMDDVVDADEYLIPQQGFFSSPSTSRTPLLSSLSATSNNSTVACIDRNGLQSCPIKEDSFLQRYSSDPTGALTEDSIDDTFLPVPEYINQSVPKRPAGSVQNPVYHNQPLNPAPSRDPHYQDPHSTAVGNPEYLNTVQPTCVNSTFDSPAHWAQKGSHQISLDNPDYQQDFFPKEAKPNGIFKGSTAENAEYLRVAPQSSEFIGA
# Fibroblast growth factor 10 (Homo sapiens), sequence (O15520 whole entry, looked up): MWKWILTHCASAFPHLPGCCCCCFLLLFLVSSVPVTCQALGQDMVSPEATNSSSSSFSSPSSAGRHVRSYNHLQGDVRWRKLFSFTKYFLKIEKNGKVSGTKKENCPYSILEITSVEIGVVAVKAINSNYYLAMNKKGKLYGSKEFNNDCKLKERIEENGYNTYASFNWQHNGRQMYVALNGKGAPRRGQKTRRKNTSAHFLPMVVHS
# Torsin-1A-interacting protein 1 (Homo sapiens), sequence (Q5JTV8 whole entry, looked up): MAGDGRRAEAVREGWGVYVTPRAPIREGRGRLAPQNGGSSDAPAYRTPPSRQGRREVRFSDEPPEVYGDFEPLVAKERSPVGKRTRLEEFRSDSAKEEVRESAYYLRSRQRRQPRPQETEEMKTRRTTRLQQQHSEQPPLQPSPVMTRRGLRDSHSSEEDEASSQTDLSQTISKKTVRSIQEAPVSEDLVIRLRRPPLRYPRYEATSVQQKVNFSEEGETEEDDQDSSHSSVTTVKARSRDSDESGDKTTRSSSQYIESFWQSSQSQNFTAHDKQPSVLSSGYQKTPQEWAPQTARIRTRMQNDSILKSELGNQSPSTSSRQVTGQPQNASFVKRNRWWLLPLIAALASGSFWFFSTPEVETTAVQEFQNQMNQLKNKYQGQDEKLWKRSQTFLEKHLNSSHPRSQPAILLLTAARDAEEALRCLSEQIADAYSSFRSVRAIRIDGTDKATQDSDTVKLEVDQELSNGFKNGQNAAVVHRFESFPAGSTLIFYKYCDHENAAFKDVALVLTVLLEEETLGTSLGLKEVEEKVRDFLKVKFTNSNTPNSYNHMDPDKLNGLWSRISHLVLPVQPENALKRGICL
# Follistatin-related protein 3 (Homo sapiens), sequence (O95633 whole entry, looked up): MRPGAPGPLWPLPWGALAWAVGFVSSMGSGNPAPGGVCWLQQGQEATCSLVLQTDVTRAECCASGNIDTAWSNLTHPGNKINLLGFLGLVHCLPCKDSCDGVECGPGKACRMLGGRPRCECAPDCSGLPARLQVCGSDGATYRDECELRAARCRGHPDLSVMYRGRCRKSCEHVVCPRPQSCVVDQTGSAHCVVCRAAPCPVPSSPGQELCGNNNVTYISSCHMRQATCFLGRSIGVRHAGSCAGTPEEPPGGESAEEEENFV
# Left-right determination factor 2 (Homo sapiens), sequence (O00292 whole entry, looked up): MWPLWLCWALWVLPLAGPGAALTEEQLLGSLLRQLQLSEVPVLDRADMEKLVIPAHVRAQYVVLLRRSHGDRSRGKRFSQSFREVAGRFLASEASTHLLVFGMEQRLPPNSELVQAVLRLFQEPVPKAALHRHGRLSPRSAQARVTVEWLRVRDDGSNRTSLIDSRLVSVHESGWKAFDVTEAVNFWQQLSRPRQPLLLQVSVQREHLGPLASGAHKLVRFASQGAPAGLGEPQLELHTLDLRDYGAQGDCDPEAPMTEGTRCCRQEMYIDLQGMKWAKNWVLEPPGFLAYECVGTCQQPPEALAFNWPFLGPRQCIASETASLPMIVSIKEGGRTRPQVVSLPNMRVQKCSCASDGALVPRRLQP
# Dickkopf-related protein 1 (Homo sapiens), sequence (O94907 whole entry, looked up): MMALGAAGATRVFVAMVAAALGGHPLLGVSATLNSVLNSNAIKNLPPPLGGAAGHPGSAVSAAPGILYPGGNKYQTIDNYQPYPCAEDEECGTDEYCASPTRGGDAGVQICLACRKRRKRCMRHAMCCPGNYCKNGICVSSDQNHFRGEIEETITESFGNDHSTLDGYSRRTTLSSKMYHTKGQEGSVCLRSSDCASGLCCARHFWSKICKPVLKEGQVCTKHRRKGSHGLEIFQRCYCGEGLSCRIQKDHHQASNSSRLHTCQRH
compound,measurement,setting,value
CCOC(=O)C[C@H]1[C@H](OC(=O)c2ccc(-c3ccccc3)cc2)[C@@H](NC(=O)Cc2ccc(OC)cc2)c2cc(OCCCO)ccc2N1C(=O)c1ccccc1,composite z-score,[1],-0.168
same,composite z-score,[2],0.18
same,composite z-score,[3],0.294
same,z-score,[4],0.122 (inactive)
same,composite z-score,[5],0.219
same,composite z-score,[6],-0.454
same,composite z-score,[7],-0.165
same,composite z-score,[8],-0.0876
same,composite z-score,[9],-0.384
same,composite z-score,[10],0.407
same,composite z-score,[11],0.269
same,z-score,[12],-0.898
same,composite z-score,[13],-0.458
same,composite z-score,[14],0.211
same,composite z-score,[15],0.0935
same,composite z-score,[16],-0.0643
same,composite z-score,[17],-0.17
same,composite z-score,[18],-0.306
same,composite z-score,[19],0.294
same,composite z-score,[20],0.582
COc1ccc([Si](C)(C)[C@@H]2[C@@H](CCO)O[C@]3(C(=O)N(Cc4ccc(N(C=O)c5ccccc5)cc4)c4ccccc43)[C@H]2C)cc1,composite z-score,[1],0.724
same,composite z-score,[2],0.116
same,composite z-score,[3],0.605
same,z-score,[4],-1.38 (inactive)
same,composite z-score,[5],0.224
same,composite z-score,[6],-0.157
same,composite z-score,[7],-0.049
same,composite z-score,[8],0.218
same,composite z-score,[9],-0.013
same,composite z-score,[10],1.1
same,composite z-score,[11],0.121
same,z-score,[12],-4.67
same,composite z-score,[13],0.0196
same,composite z-score,[14],1.32
same,composite z-score,[15],0.973
same,composite z-score,[16],-0.0203
same,composite z-score,[17],0.385
same,composite z-score,[18],0.286
same,composite z-score,[19],0.419
same,composite z-score,[20],1.62
CCCC[C@@H]1C[C@H]1[C@@H](NC(=O)c1ccco1)c1ccc(-c2ccccc2)cc1,composite z-score,[1],-0.338
same,composite z-score,[2],0.189
same,composite z-score,[3],0.272
same,z-score,[4],-1.61 (inactive)
same,composite z-score,[5],0.222
same,composite z-score,[6],0.118
same,composite z-score,[7],-0.0501
same,composite z-score,[8],-0.0483
same,composite z-score,[9],-0.426
same,composite z-score,[10],0.39
same,composite z-score,[11],0.114
same,z-score,[12],-0.971
same,composite z-score,[13],0.0023
same,composite z-score,[14],-0.179
same,composite z-score,[15],0.0765
same,composite z-score,[16],0.0916
same,composite z-score,[17],0.104
same,composite z-score,[18],0.376
same,composite z-score,[19],0.425
same,composite z-score,[20],0.0932
C=CCOC(=O)[C@@H]1[C@H]2C(=O)O[C@H](c3ccccc3)[C@H](c3ccccc3)N2[C@H](c2ccc(OCCOC(=O)[C@@H]3C[C@@H]4C(=O)NCC(=O)N4[C@@H]3c3ccc(O)cc3)cc2)[C@@]12C(=O)Nc1ccc(I)cc12,composite z-score,[1],0.924
same,composite z-score,[2],-0.485
same,composite z-score,[3],-0.201
same,z-score,[4],-0.603 (inactive)
same,composite z-score,[5],0.912
same,composite z-score,[6],1.29
same,composite z-score,[7],0.715
same,composite z-score,[8],1.22
same,composite z-score,[9],0.82
same,composite z-score,[10],0.0932
same,composite z-score,[11],0.403
same,z-score,[12],-1.29
same,composite z-score,[13],0.902
same,composite z-score,[14],1.2
same,composite z-score,[15],0.499
same,composite z-score,[16],-0.101
same,composite z-score,[17],0.0796
same,composite z-score,[18],-0.175
same,composite z-score,[19],1.4
same,composite z-score,[20],0.872
COc1ccc(C#Cc2ccc3c(c2)[C@]2(C(=O)N3)[C@H](c3ccccc3OCCO)N3[C@H](c4ccccc4)[C@H](c4ccccc4)OC(=O)[C@H]3[C@@H]2C(=O)Nc2nc3ccccc3s2)cc1,composite z-score,[1],1.64
same,composite z-score,[2],-0.0008
same,composite z-score,[3],-0.197
same,z-score,[4],-1.11 (inactive)
same,composite z-score,[5],1.09
same,composite z-score,[6],1.31
same,composite z-score,[7],0.589
same,composite z-score,[8],1.27
same,composite z-score,[9],0.62
same,composite z-score,[10],0.322
same,composite z-score,[11],1.35
same,z-score,[12],-2.83
same,composite z-score,[13],0.464
same,composite z-score,[14],0.844
same,composite z-score,[15],-0.104
same,composite z-score,[16],-0.128
same,composite z-score,[17],-0.0556
same,composite z-score,[18],1.76
same,composite z-score,[19],0.307
same,composite z-score,[20],1.62
CCOC(=O)C[C@H]1[C@H](OC(=O)c2ccc(C(=O)c3ccccc3)cc2)[C@@H](NC(=O)c2ccc3ccccc3c2)c2cc(OCCCO)ccc2N1C(=O)Cc1ccc(OC)cc1,composite z-score,[1],1.14
same,composite z-score,[2],0.282
same,composite z-score,[3],0.503
same,z-score,[4],-0.175 (inactive)
same,composite z-score,[5],0.545
same,composite z-score,[6],0.158
same,composite z-score,[7],-0.16
same,composite z-score,[8],0.303
same,composite z-score,[9],-0.213
same,composite z-score,[10],0.856
same,composite z-score,[11],0.86
same,z-score,[12],-0.989
same,composite z-score,[13],-0.0254
same,composite z-score,[14],1.14
same,composite z-score,[15],0.187
same,composite z-score,[16],-0.0405
same,composite z-score,[17],-0.0553
same,composite z-score,[18],0.177
same,composite z-score,[19],0.669
same,composite z-score,[20],0.729
C=CCOC(=O)[C@H]1[C@@H]2C(=O)O[C@@H](c3ccccc3)[C@@H](c3ccccc3)N2[C@@H](c2ccc(OCCOC(=O)[C@H]3C[C@H]4C(=O)N[C@@H](CCCCN(C)C)C(=O)N4[C@H]3c3ccc(O)cc3)cc2)[C@]12C(=O)Nc1ccc(I)cc12,composite z-score,[1],1.72
same,composite z-score,[2],0.193
same,composite z-score,[3],0.289
same,z-score,[4],0.426 (inactive)
same,composite z-score,[5],1.31
same,composite z-score,[6],1.32
same,composite z-score,[7],0.741
same,composite z-score,[8],1.41
same,composite z-score,[9],0.849
same,composite z-score,[10],1.29
same,composite z-score,[11],1.4
same,z-score,[12],-0.151
same,composite z-score,[13],1.21
same,composite z-score,[14],0.536
same,composite z-score,[15],-0.62
same,composite z-score,[16],0.114
same,composite z-score,[17],0.275
same,composite z-score,[18],1.14
same,composite z-score,[19],1.64
same,composite z-score,[20],0.864
C[C@@]1([C@@H](NC(=O)c2ccc(-c3ccccc3)cc2)c2ccc(Cl)cc2)C[C@H]1C1CCCCC1,composite z-score,[1],0.78
same,composite z-score,[2],1.13
same,composite z-score,[3],1.07
same,z-score,[4],-1.82 (inactive)
same,composite z-score,[5],0.575
same,composite z-score,[6],0.787
same,composite z-score,[7],0.0292
same,composite z-score,[8],0.313
same,composite z-score,[9],-0.131
same,composite z-score,[10],0.387
same,composite z-score,[11],1.34
same,z-score,[12],-1.18
same,composite z-score,[13],0.279
same,composite z-score,[14],1.42
same,composite z-score,[15],1.2
same,composite z-score,[16],0.0879
same,composite z-score,[17],0.603
same,composite z-score,[18],1.03
same,composite z-score,[19],0.667
same,composite z-score,[20],1.17
CC1(C)[C@@H]2CC(C(O)C3C=CC4C(=O)N(c5ccccc5)C(=O)C4N3Nc3ccc([N+](=O)[O-])cc3)=C[C@H]1C2 (stereo not given in full),composite z-score,[1],0.966
same,composite z-score,[2],0.217
same,composite z-score,[3],0.648
same,z-score,[4],-0.547 (inactive)
same,composite z-score,[5],1.11
same,composite z-score,[6],1.34
same,composite z-score,[7],0.604
same,composite z-score,[8],1.38
same,composite z-score,[9],-0.104
same,composite z-score,[10],0.482
same,composite z-score,[11],1.4
same,z-score,[12],-1.56
same,composite z-score,[13],0.492
same,composite z-score,[14],1.69
same,composite z-score,[15],0.691
same,composite z-score,[16],0.0718
same,composite z-score,[17],0.0326
same,composite z-score,[18],0.902
same,composite z-score,[19],0.561
same,composite z-score,[20],1.67
